# In PubChem BioAssay AID1671202 (University of Kansas High Throughput Screening Laboratory, 2021):
# Screen size: about 190,000 compounds; about 6,900 (3.6%) were called active. The list comes from a sample in which actives are over-represented; it also holds similar structures and randomly drawn compounds. Values without a mark were called inactive. Rule as the data show it: active = inhibition above about 50%; inactive = the rest.
# Biological target: Huntingtin (Homo sapiens) (UniProt P42858)
# Sequence (P42858 whole entry, looked up, stated change not applied): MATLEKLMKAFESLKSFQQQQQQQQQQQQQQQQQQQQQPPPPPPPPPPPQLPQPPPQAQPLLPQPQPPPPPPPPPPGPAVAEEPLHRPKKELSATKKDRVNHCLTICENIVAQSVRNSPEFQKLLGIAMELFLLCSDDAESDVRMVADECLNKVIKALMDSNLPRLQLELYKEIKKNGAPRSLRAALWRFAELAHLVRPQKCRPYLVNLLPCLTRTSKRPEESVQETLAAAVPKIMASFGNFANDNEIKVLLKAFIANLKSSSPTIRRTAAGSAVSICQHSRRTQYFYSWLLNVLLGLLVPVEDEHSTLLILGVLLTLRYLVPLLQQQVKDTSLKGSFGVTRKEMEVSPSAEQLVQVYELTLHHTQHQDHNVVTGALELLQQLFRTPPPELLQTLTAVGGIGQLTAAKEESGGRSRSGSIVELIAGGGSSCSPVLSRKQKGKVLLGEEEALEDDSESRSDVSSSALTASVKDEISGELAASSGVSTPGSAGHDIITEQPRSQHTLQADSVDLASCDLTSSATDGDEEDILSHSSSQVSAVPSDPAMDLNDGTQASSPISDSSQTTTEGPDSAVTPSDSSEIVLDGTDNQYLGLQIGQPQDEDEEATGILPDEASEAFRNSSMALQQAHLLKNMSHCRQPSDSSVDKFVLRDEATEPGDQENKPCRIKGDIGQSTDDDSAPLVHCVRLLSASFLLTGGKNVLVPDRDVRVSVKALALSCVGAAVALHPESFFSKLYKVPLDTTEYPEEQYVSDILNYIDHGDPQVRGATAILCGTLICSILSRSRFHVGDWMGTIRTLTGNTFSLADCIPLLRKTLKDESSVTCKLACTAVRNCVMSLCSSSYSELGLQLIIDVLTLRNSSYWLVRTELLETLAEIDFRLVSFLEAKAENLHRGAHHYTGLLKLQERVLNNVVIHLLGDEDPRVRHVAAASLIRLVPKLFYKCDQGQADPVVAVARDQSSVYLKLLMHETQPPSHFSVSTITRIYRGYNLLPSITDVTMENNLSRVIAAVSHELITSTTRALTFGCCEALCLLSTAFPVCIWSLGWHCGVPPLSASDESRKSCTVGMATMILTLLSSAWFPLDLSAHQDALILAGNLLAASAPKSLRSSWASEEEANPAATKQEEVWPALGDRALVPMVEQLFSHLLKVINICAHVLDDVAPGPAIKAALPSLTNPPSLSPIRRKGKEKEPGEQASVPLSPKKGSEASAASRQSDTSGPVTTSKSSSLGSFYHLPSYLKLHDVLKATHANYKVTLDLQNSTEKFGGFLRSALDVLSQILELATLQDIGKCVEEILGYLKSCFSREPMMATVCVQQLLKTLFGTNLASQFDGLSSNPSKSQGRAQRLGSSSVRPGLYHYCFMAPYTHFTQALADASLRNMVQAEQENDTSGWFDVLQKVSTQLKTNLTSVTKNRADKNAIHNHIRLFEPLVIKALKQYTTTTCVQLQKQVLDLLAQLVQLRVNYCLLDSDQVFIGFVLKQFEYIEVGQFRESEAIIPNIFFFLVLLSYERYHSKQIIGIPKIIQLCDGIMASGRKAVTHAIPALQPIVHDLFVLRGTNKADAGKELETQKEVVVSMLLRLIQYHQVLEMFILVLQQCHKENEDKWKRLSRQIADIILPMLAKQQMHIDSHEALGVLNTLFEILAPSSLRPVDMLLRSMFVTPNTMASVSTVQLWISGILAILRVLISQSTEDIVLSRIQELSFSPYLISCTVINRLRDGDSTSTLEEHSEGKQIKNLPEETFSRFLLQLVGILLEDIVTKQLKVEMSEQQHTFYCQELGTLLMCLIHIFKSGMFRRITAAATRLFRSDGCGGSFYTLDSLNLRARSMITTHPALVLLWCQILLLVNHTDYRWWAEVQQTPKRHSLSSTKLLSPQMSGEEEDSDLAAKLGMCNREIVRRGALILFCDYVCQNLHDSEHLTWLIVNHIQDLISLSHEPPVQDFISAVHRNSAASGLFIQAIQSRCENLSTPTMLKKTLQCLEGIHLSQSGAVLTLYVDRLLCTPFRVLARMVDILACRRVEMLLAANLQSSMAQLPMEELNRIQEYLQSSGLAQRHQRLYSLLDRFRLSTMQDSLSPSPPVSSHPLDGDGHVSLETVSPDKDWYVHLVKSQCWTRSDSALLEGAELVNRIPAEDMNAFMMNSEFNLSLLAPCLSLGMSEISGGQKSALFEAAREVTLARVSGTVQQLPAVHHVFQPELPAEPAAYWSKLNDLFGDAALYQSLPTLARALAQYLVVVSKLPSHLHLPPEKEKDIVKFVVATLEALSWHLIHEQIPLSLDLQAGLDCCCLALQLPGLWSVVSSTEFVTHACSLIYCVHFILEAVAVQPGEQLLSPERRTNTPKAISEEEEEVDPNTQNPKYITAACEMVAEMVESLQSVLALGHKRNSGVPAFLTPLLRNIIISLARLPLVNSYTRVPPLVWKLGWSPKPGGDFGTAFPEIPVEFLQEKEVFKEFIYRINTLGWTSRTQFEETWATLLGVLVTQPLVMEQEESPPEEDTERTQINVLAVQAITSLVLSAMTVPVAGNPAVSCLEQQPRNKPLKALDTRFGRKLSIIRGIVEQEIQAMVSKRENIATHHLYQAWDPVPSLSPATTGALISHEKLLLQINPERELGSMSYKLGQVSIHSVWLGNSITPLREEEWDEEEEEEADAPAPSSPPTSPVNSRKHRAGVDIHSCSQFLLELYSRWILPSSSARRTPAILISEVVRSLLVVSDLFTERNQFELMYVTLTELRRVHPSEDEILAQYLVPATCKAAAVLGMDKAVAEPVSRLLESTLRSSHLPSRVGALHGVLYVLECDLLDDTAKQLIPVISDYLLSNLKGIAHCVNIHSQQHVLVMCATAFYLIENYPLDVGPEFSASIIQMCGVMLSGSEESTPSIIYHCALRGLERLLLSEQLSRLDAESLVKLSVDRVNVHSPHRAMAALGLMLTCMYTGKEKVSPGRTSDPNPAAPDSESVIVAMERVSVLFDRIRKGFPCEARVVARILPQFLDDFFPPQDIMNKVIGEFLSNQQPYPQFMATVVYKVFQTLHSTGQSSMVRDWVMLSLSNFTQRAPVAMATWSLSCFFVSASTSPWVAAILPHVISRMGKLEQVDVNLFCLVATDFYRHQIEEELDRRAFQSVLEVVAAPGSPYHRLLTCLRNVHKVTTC
# Assay: mutant huntingtin-calmodulin interaction inhibitors – biochemical, AlphaScreen, primary screen (AID 1671202);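 also: 0% = both proteins with DMSO and 100% = one protein alone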
# Conditions: AlphaScreen His-mHTT/GST-CaM binding, luminescence; at 15 µM, active compounds read high
row,SMILES,inhibition
1,COc1cc(OC)c2ccc(=O)oc2c1C(CCN1CCN(c2ccccc2)CC1)c1ccc2c(c1)OCO2 (stereo not drawn),73.2% (active)
2,CNc1nccc(N2CCC(CC(=O)N3CCN(c4ccccc4)CC3)CC2)n1,13.2%
3,Cc1cccc(C2C3=C(CCCC3=O)N=C3c4ccccc4C(=O)C32)c1 (stereo not drawn),8%
4,COc1ccc(N2CCN(CC(O)COC3CC4CCC3(C)C4(C)C)CC2)cc1 (stereo not drawn),64.3% (active)
5,COc1ccc(-c2coc3c(C)c4oc(=O)c5ccccc5c4cc23)cc1F,2%
6,CC(C(=O)Nc1ccc(Cl)c(C(F)(F)F)c1)N1C(=O)c2ccccc2C1=O (stereo not drawn),24%
7,O=C1CC(c2cccs2)CC2=C1C(c1cccc(Cl)c1)Nc1ccccc1N2 (stereo not drawn),26%
8,CC(C)CNC(=O)C1CCN(c2nc3ccc(-c4ccncc4)nc3s2)CC1,4.07%
9,COc1nccnc1N1CCC(N(C)C(=O)c2ccoc2)C1 (stereo not drawn),1.67%
10,C=C(C)c1nc2ccc(Br)cc2c(=O)o1,-3%
11,COc1ccc(C2CC(=O)C(C=Nc3cc(Cl)ccc3O)=C(O)C2)cc1 (stereo not drawn),4%
12,Cc1nn2cc(-n3cc([N+](=O)[O-])cn3)cnc2c1[N+](=O)[O-],-2.97%
13,Cn1nccc1C(=O)N1CCCC(c2n[nH]c(C3CC3)n2)C1 (stereo not drawn),5.54%
14,COc1cccc(C(=O)NC(c2cccc([N+](=O)[O-])c2)c2cc(Cl)c3cccnc3c2O)c1 (stereo not drawn),19%
15,O=S1(=O)CC(N2CCC(Cc3ccccc3)CC2)CN1Cc1ccccc1 (stereo not drawn),19.9%
16,COc1ccc(C(=O)NCCc2nc3ccccc3n2Cc2ccccc2C)cc1OC,77% (active)
17,COc1cccc(C=C2Oc3c(ccc4c3CN(Cc3cc(OC)c(OC)c(OC)c3)CO4)C2=O)c1,56.5% (active)
18,c1ccc2[nH]c(-c3nc4ccccc4[nH]3)nc2c1,7.27%
19,O=C(c1ccc([N+](=O)[O-])cc1)N1CCN(c2cccc(Cl)c2)CC1,13.1%
20,Cc1ccc(N2CCC(C(=O)NCc3ccc(F)cc3)C2=O)cc1Cl (stereo not drawn),-0.5%
21,COc1ccc(-c2c(C)c3ccc(OCCN4CCCCC4)cc3oc2=O)cc1OC,-2.1%
22,COc1ccc2c(c1)C(=O)C(C1(O)C(=O)Nc3ccccc31)CC2 (stereo not drawn),2.6%
23,OC(COCC12CC3CC(CC(C3)C1)C2)CN1CCc2ccccc2C1 (stereo not drawn),35.2%
